Here are results for 18 compounds from PubChem BioAssay (EPA / NIEHS).

The target in assay [1] is human Peroxisome Proliferator-activated Receptor alpha (PPARa), PPARA (gene 5465) (UniProt Q07869). The assay can be described thus: ATG_PPARa_TRANS: Attagene TRANS-FACTORIAL HepG2 Assay for human Peroxisome Proliferator-activated Receptor alpha (PPARa) (AID 2283001). The essentials: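 Transient HepG2 transfection, GAL4-UAS reporters, NR-Gal4 chimeras; 24 h compound exposure. Readout: reporter transcripts by RT-PCR, 6-FAM primer extension, HpaI digest, capillary electrophoresis. Positive direction vs DMSO baseline.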

The target in assay [2] is human Retinoic Acid Receptor gamma (RARg), RARG (gene 5916) (UniProt P13631). The assay can be described thus: ATG_RARg_TRANS: Attagene TRANS-FACTORIAL HepG2 Assay for human Retinoic Acid Receptor gamma (RARg) (AID 2283009). The method in brief: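 Readout: reporter transcript levels via RT-PCR, 6-FAM primer-extension labelling, HpaI digestion and capillary electrophoresis. Cells: HepG2 carrying transfected RARg-GAL4 chimera plus UAS reporter set. Dosing 24 h; DMSO negative control.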

The target in assay [3] is Peroxisome proliferator-activated receptor gamma (Homo sapiens) (UniProt P37231). The assay can be described thus: ATG_PPARg_TRANS: Attagene TRANS-FACTORIAL HepG2 Assay for human Peroxisome Proliferator-activated Receptor-gamma (PPARg) (AID 2283007). The essentials: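 A TRANS-format multiplexed reporter assay measures activity of an exogenous chimeric NR-Gal4 protein in HepG2 cells. After 24 h of chemical exposure, reporter transcripts are amplified, fluorescently labelled and sized by capillary electrophoresis, with gain of signal scored against DMSO.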

Assay [4] concerns the target Nuclear receptor subfamily 1 group I member 2 (Homo sapiens) (UniProt O75469). Put plainly: ATG_PXR_TRANS: Attagene TRANS-FACTORIAL HepG2 Assay for human Pregnane X Receptor (PXR) (AID 2283008). The essentials:
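Multiplexed TRANS reporter panel in HepG2; this component tracks PXR-Gal4-driven reporter mRNA after 24 h dosing, measured by RT-PCR with capillary electrophoresis fluorescence, fitted against DMSO.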

The target of assay [5] is Retinoic acid receptor alpha (Homo sapiens) (UniProt P10276). The assay can be described thus: ATG_RARa_TRANS: Attagene TRANS-FACTORIAL HepG2 Assay for human Retinoic Acid Receptor alpha (RARa) (AID 2283005). The method in brief: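 HepG2 transiently transfected with multiplex GAL4-UAS reporter units including a human RARa–GAL4 chimera; 24 h compound exposure. Reporter mRNA quantified by RT-PCR, 6-FAM labeling and capillary electrophoresis; gain of signal versus DMSO.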

Assay [6] has as its target human Retinoic Acid Receptor beta (RARb), RARB (gene 5915) (UniProt P10826). Put plainly: ATG_RARb_TRANS: Attagene TRANS-FACTORIAL HepG2 Assay for human Retinoic Acid Receptor beta (AID 2283004). The essentials:
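Readout is reporter mRNA induction: RNA reverse-transcribed, PCR-amplified, FAM-labelled, HpaI-cut and resolved by capillary electrophoresis. Transiently transfected HepG2 cells carrying exogenous NR–Gal4 chimeras were dosed for 24 h; activity fitted upward relative to DMSO.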

Assay [7] concerns the target human Peroxisome Proliferator-activated Receptor delta (PPARd), PPARD (gene 5467) (UniProt Q03181). Put plainly: ATG_PPARd_TRANS: Attagene TRANS-FACTORIAL HepG2 Assay for human Peroxisome Proliferator-activated Receptor delta (PPARd) (AID 2283002). The method in brief: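 Fluorescence from capillary electrophoresis of labelled RT-PCR reporter fragments gives the signal; DMSO sets baseline. Cells: HepG2 transiently carrying GAL4-UAS reporter units plus chimeric nuclear receptor-Gal4 proteins, exposed to chemicals for 24 h.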

Records with an inconclusive call do not appear. Active and inactive are the calls of the source. How the source made its calls: active means hit-call score of the fitted dose curve at least 0.9, where 1 is the maximum; inconclusive means response in the unintended direction; inactive means score below 0.9.

Chain of human Retinoic Acid Receptor gamma (RARg), RARG (gene 5916) (P13631 whole entry, looked up, the tested form may be a part): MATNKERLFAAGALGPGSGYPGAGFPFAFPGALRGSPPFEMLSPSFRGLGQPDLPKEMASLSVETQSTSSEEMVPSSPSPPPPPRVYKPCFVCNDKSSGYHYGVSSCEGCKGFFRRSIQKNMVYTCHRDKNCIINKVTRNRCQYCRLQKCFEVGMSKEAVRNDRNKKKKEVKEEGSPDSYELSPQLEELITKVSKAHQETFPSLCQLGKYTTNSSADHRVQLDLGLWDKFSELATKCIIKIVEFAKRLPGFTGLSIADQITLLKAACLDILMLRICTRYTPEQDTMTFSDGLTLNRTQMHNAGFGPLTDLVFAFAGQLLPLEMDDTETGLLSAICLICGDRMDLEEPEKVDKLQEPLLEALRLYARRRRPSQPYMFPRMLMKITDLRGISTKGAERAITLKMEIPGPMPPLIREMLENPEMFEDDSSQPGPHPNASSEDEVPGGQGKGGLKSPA
Chain of Retinoic acid receptor alpha (Homo sapiens) (P10276 whole entry, looked up, the tested form may be a part): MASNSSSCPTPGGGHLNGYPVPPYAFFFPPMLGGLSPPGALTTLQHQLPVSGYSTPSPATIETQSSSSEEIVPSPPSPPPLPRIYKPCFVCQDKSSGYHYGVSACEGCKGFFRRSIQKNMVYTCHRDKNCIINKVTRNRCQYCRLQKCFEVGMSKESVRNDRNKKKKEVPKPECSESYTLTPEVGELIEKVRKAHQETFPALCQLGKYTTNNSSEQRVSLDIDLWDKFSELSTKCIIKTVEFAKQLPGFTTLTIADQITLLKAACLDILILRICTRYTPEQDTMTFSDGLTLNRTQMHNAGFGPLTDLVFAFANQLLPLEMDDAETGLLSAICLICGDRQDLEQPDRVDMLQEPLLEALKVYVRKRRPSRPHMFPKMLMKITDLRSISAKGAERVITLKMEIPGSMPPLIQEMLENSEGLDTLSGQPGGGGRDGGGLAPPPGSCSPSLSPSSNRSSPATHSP
Chain of human Peroxisome Proliferator-activated Receptor delta (PPARd), PPARD (gene 5467) (Q03181 whole entry, looked up, the tested form may be a part): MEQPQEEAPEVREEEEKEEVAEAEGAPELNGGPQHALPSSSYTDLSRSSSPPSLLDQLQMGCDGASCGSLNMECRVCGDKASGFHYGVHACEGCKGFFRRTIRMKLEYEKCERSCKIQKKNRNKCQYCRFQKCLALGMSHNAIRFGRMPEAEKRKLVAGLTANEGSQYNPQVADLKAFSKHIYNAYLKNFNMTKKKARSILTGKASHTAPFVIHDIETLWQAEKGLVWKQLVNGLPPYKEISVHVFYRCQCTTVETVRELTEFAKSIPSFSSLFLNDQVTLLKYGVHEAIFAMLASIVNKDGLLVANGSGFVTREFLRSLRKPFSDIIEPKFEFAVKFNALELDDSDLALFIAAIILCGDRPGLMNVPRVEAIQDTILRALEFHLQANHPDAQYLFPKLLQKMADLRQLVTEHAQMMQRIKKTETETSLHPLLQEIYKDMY
Chain of Peroxisome proliferator-activated receptor gamma (Homo sapiens) (P37231 whole entry, looked up, the tested form may be a part): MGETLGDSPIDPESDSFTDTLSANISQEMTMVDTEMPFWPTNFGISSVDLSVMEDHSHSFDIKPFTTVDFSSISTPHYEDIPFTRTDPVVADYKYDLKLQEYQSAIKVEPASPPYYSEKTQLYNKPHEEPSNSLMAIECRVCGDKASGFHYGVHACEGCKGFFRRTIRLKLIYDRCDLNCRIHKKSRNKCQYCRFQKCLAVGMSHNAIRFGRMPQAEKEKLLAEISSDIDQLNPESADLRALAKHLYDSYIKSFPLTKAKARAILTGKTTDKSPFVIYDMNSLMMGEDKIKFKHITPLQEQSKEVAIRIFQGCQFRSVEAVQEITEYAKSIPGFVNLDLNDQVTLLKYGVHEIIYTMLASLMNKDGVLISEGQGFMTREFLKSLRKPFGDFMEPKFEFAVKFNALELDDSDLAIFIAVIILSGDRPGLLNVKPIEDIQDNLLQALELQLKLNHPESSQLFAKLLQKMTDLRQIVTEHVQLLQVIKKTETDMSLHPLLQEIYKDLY
Chain of human Retinoic Acid Receptor beta (RARb), RARB (gene 5915) (P10826 whole entry, looked up, the tested form may be a part): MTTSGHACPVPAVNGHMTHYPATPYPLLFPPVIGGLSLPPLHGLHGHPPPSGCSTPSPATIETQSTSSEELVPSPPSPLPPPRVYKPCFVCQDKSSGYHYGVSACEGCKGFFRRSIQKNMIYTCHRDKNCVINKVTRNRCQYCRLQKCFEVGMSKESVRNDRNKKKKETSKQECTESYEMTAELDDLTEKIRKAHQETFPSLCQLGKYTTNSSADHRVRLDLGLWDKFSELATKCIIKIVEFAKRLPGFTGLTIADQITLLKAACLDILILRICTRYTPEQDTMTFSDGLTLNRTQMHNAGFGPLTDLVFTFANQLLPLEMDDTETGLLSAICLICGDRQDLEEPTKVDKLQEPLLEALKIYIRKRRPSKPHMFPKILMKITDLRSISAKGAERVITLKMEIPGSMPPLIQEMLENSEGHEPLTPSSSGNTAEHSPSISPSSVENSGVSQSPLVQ
Chain of Nuclear receptor subfamily 1 group I member 2 (Homo sapiens) (O75469 whole entry, looked up, the tested form may be a part): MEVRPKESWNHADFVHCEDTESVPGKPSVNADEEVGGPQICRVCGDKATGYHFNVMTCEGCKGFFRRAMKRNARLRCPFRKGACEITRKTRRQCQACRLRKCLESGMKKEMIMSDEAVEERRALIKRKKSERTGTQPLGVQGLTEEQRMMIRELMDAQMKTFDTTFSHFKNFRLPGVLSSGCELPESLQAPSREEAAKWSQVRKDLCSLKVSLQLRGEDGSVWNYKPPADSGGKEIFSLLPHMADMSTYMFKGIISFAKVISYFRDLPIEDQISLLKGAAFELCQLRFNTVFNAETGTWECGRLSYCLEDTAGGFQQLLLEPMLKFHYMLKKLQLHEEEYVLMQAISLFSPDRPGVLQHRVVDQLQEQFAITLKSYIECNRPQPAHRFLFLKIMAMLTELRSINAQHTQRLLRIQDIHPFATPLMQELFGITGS
Chain of human Peroxisome Proliferator-activated Receptor alpha (PPARa), PPARA (gene 5465) (Q07869 whole entry, looked up, the tested form may be a part): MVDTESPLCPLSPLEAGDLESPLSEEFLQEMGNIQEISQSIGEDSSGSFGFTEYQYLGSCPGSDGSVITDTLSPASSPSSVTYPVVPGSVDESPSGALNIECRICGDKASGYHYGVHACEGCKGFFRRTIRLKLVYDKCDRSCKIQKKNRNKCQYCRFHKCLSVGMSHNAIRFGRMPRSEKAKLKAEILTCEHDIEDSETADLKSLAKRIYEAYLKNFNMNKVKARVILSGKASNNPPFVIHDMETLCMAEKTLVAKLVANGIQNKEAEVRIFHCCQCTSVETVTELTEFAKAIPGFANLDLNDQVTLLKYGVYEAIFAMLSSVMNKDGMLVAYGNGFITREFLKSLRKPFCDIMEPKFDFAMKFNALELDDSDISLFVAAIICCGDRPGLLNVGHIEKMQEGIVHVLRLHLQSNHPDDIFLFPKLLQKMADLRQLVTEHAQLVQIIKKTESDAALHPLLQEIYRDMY

With `CC1=CCC2C(=O)OC(=O)C2C1` (stereo unspecified), the compound was classed as inactive in assay [1] and in assay [2].

Take `Nc1c(Br)cc([N+](=O)[O-])cc1Br`: the compound was called inactive in assay [3] and in assay [2]. Moreover, the AC50 (usually the concentration giving half of the maximal activity seen) in assay [4] is 26.8 µM (active).

Consider `CCc1ccc(C)nc1`, for which the result in assay [5] and in assay [3] was inactive.

Turning to `CCc1cccc(C)c1N(C(=O)C(=O)O)C(C)COC` (stereo unspecified), the outcome in assay [1], in assay [3] and in assay [4] was inactive.

As to `Cc1cccc(C)n1`, the call in assay [6] and in assay [3] was inactive.

Turning to `CCc1cc(Cc2cc(CC)c(N)c(CC)c2)cc(CC)c1N`, the compound was classed as inactive in assay [7] and in assay [2]. Besides, the concentration at half-maximal activity (AC50) is 0.886 µM (active) in assay [3] and 1.08 µM (active) in assay [4].

In the case of `Brc1ccccn1`, the result in assay [6], in assay [3] and in assay [4] was inactive.

For `CCOCOCC`, the compound was classed as inactive in assay [7], in assay [6], in assay [5], in assay [3] and in assay [2].

For `OCC1CCCO1` (stereo unspecified), the compound was classed as inactive in assay [6], in assay [4] and in assay [2].

For `O=c1cccc[nH]1`, the call in assay [6], in assay [5] and in assay [3] was inactive.

With `O=C(c1ccccc1)c1ccc(Cl)cc1`, in assay [7], the call was inactive. The AC50 in assay [3] is 51.6 µM (active).

Regarding `CC(C)(C)c1cc(CCC(=O)OCC(COC(=O)CCc2cc(C(C)(C)C)c(O)c(C(C)(C)C)c2)(COC(=O)CCc2cc(C(C)(C)C)c(O)c(C(C)(C)C)c2)COC(=O)CCc2cc(C(C)(C)C)c(O)c(C(C)(C)C)c2)cc(C(C)(C)C)c1O`, the call in assay [7] was inactive.

Take `CCCCC(CC)COC(=O)c1ccc(N(C)C)cc1` (stereo unspecified): the compound was called inactive in assay [7]. The AC50 in assay [3] is 30.3 µM (active).

As to `CN(C)C(C)(C)CO`, in assay [4], the compound was classed as inactive.

As for `CCOC(OCC)OCC`, the outcome in assay [7], in assay [5] and in assay [3] was inactive.

Turning to `CCOC(=O)C1CC(=O)C(=C(O)C2CC2)C(=O)C1` (stereo unspecified), the call in assay [3] and in assay [4] was inactive.

Turning to `N#CCCOCCC#N`, the compound was classed as inactive in assay [5], in assay [3], in assay [4] and in assay [2].

Take `CC(C)=CCCC(C)O` (stereo unspecified): in assay [3], the result was inactive.
